HEK293 tox – qHTS of GLP-1 Receptor Inverse Agonists: Cytotox Screen; HEK293 cAMP-luciferase reporter cells, luminescence, 24 h; Potency, µM (highest dose often 38.3 µM), hits mostly inhibitors; actives 0.13% (n = 410,000);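 also: loss of luciferase light is scored as toxicity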
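Cells in DMEM/10% Nu serum/1% pen-strep, 1536-well format. Pre-incubated 12 h, dosed with 23 nL compound, incubated a further 24 h. Luciferase detection, 12 min at room temp, luminescence.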
TRPML1 ag – qHTS for Agonists of the Human Mucolipin Transient Receptor Potential 1 (TRPML1); AID 624414, 2012; TRPML1-expressing cells, Ca2+ dye fluorescence, FDSS; activation, % (no concentration beside the values); Mucolipin-1 (Homo sapiens), Q9GZU1; actives 0.12% (n = 410,000); in the data active = activation above about 50%; inconclusive = mostly about 30% to 49%
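TRPML1-DL cells, Tet-induced overnight (~16 h, 37 degrees C), loaded 45-90 min at room temperature with Ca8 no-wash calcium dye plus quencher. FDSS fluorescence: 10 s baseline, compound pin-transfer, 110 s agonist read, then EC80 54-4 (4uM final) and 110 s antagonist read.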
PTHR1 ag – qHTS for PTHR1 Agonists: Primary Screen | actives 0.075% (n = 410,000) | Parathyroid hormone/parathyroid hormone-related peptide receptor (Homo sapiens), Q03431 | AID 743266, 2014 | Potency, µM (top dose mostly 115 µM), hits mostly activators | HEK293 GP2 PTHR1 cells, GloSensor cAMP luminescence, 1 h; also: nearly all actives have a fitted effect of over 55% in size
Target sequence (Q03431 whole entry, looked up): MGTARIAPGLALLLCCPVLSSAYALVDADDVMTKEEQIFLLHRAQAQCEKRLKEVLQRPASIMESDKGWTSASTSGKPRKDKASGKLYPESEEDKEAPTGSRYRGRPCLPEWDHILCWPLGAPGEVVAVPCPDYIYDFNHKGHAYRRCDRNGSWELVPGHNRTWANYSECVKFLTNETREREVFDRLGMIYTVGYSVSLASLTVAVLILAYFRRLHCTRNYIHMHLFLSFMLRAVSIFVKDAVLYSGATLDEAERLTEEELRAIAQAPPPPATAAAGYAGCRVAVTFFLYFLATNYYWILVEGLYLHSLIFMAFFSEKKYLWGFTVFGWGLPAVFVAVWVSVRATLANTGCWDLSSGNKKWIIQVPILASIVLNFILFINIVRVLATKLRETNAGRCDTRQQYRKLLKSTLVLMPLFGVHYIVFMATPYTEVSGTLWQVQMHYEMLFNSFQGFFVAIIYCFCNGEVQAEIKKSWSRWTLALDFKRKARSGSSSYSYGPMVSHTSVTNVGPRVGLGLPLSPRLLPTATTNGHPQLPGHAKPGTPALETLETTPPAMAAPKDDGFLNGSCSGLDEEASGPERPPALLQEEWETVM
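HEK-293-derived GP2 cells expressing PTHR1 and a GloSensor cAMP reporter, 3,000/well, plated overnight, given luciferin plus IBMX (each 0.5 mM as added) for 1 h at 37 °C, then compound for 1 h at 37 °C. Luminescence was read after 15 min at room temperature.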
TRHR PAM – qHTS for Small Molecule Agonists and Allosteric Enhancers of Human TRH Receptor: Primary Screen for Enhancers; Thyrotropin-releasing hormone receptor (Homo sapiens), P34981; TRHR cells, fluo-8 calcium fluorescence, EC20 TRH enhancement; enhancement, % at 2 µM; actives 0.66% (n = 360,000); AID 493056, 2011; in the data active = enhancement above about 30%
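Enhancer read-out: after compound pinning and an initial kinetic agonist-mode read, an EC20 of TRH (10 nM final) was injected and fluo-8 calcium signal (Ex 480/Em 530) followed at 1 s/cycle for 100 cycles in TRHR-expressing cells.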
TRPML1 blocker – qHTS for Inhibitors of the Human Mucolipin Transient Receptor Potential 1 (TRPML1). actives 0.02% (n = 390,000). AID 624415, 2012. activity change, negative = inhibition, % (test concentration not listed). Mucolipin-1 (Homo sapiens), Q9GZU1. TRPML1-inducible cells, Ca2+ dye fluorescence, FDSS; active compounds read low; inhibition of EC80 agonist-evoked calcium signal; in the data active = activity change below about -50%; inconclusive = between about -30% and that limit;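 also: stimulus is agonist 54-4 at its EC80 concentration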
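TRPML1-DL cells, Tet-induced overnight (~16 h, 37 °C) at 1,500 cells/well, were loaded with Ca8 no-wash dye plus quencher for 45-90 min at room temperature. Compounds were pinned during FDSS kinetic reading; agonist 54-4 at EC80 (4 uM final) then added.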
TRHR ag – qHTS for Small Molecule Agonists and Allosteric Enhancers of Human TRH Receptor: Primary Screen for Agonists | activation, % at 2 µM | actives 0.18% (n = 360,000) | TRHR cells, calcium flux fluo-8, FDSS agonist mode; in the data active = activation above about 30%
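In this calcium-flux screen, cells bearing human TRHR are dye-loaded with fluo-8, baselined for 10 cycles, then exposed to library compounds; positive kinetic calcium responses during the agonist phase mark hits, with TRH as control.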
A number is an active result; - = inactive; ? = inconclusive; . = no result given. Rows were chosen to be rich in hits. Some 0.93% of all compounds tested hit in one or more screens of this group. Unless noted, calls follow the shape of the dose curve; as a rule, active = well fitted curve in the direction sought with a large enough effect; inconclusive = small, poorly fitted or top-dose-only effect, or another doubt; inactive = no such curve, though single readings can be large; an effect the other way counts as inactive or inconclusive.

SMILES	HEK293 tox	TRPML1 ag	PTHR1 ag	TRHR PAM	TRPML1 blocker	TRHR ag
O=C(Nc1ccc(Nc2ccccc2)cc1)c1cc([N+](=O)[O-])ccc1Cl	-	-	-	-	-	-
O=C1c2cccc3c(N4CCCCC4)ccc(c23)C(=O)N1c1ccccn1	-	-	-	-	-	156.5
CC1=C(C(=O)N2CCN(c3cccc(Cl)c3)CC2)C2(CCCCC2)OC1=O	-	-	-	-	-	-
CN(C)C(=O)COc1ccccc1C(=O)OCC(=O)N(CCC#N)c1ccccc1	.	-	.	.	.	.
CC(C)/C=C/CN1CCN(CCCc2ccccc2)C(CCO)C1 (centres undefined)	-	-	-	34	-	-
CNc1nc(N2CCCN(C)CC2)nc2cc(OC)c(OC)cc12	.	-	.	.	.	.
CN(Cc1ccccc1)C(=O)c1nc2ccccn2c1CNCCn1cccn1	-	-	-	34	-	-
CC(C)(C)C(=O)/C=c1\s/c(=C\c2ccc(-c3ccc([N+](=O)[O-])cc3)o2)c(=O)n1CC(=O)NC(N)=O	-	?	-	-	-	215.0
Cc1cc(C(=O)Nc2cnn(Cc3ccc(Cl)cc3Cl)c2)no1	-	-	-	-	-	-
O=C(O)COc1ccccc1/C=N/NC(=O)Cc1ccccc1	-	-	-	-	-	-
CCN(CC)/[N+]([O-])=N/Oc1ccc([N+](=O)[O-])cc1[N+](=O)[O-]	.	-	.	.	-	.
CC(C(=O)Nc1ccccc1)N1C(=O)c2ccccc2C1=O (centres undefined)	-	-	-	32	-	-
CN(CC(=O)Nc1ccccc1Sc1ccccc1)C1CCCCC1	-	60	-	-	?	-
CCOc1cc(C2C3=C(CCCC3=O)Nc3ccc4ncccc4c32)ccc1O (centres undefined)	-	-	-	-	-	-
Cc1ccc(COC(=O)c2cc(S(=O)(=O)N3CCCCC3)ccc2N2CCOCC2)cc1	-	-	-	-	-	-
COCCN1C(=O)/C(=C/c2ccc(N3CCCC3)cc2C)SC1=S	-	-	-	-	-	53
O=C(Nc1ccc([N+](=O)[O-])cc1Cl)c1cc(Cl)cc(Cl)c1O	.	-	.	.	.	.
CCc1c(C)nc(SCC(=O)CC(=O)OC(C)C)c(C#N)c1C	-	51	-	-	-	-
COc1ccc(/C(=C/Nc2cccc(Br)c2)C(C)=O)cc1OC	-	-	-	41	-	-
Cc1cc(/C=N/NC(N)=S)c(C)n1-c1ccc(Br)cc1	?	-	-	-	-	-
O=C(Nc1cc2c3c(c1)CC(=O)N3CCC2)c1ccccc1Br	-	-	-	34	-	-
Clc1ccc(CSc2nnc(-c3ccncc3)s2)cc1	-	-	-	-	-	-
O=C(CN1CCN(S(=O)(=O)c2ccc(Cl)cc2)CC1)Nc1ccc2c(c1)CCC2	-	-	-	-	-	-
CN(C)CCCCCCNc1nccc(N2CCN(C)CC2)n1	.	-	.	.	.	.
CCOC(=O)c1c(NC(=O)C2c3ccccc3Oc3ccccc32)sc(C(=O)N(CC)CC)c1C	-	-	-	-	-	-
SMILES	HEK293 tox	TRPML1 ag	PTHR1 ag	TRHR PAM	TRPML1 blocker	TRHR ag
COc1cc2ccccc2nn1	-	-	-	-	-	-
O=C(NCCc1ccccc1)C1CCN(Cc2cc3ccccc3n2Cc2cccc(Cl)c2)CC1	-	-	-	30.9	-	-
CC(C)(C)OC(=O)Cc1nnc(C(C(=O)OCc2ccccc2)c2ccccc2)s1 (centres undefined)	.	.	.	-	.	-
Cc1ccc(NC(=O)c2cc3ccccc3oc2=N)cc1	-	-	-	-	-	-
COCCNC(=O)C(c1ccc(F)cc1)N(Cc1ccco1)C(=O)CCC(=O)Nc1ccccn1 (centres undefined)	-	-	-	-	-	-
Cc1nnc(SCC(=O)N2CCN(c3ccccc3)CC2)n(N)c1=O	-	-	-	38	-	-
CC(=O)N1CCC(N(Cc2ccco2)C(=O)Nc2ccc(Br)cc2F)CC1	-	-	-	41	-	-
COc1ccc(NCc2cc3cc4c(cc3n(CC(=O)Nc3ccc(F)cc3F)c2=O)OCO4)cc1	-	-	?	35	-	-
CC1(C)C2CCC(C2)C1C/C=N/NC(N)=S (centres undefined)	?	-	-	33	-	-
Cc1ccc(C2CCN(C(=O)c3cnn(-c4cccc(Cl)c4)c3C3CCN(C(=O)OC(C)(C)C)CC3)C2)cc1 (centres undefined)	-	59	-	-	-	-
O=C(/C=C/c1ccc(F)cc1)NC(=S)N1CCOCC1	?	-	-	37.2	-	-
CC(C)(C)n1ncc2c(=O)n(Cc3ccc([S+](=O)([O-])N4CCOCC4)cc3)cnc21	.	-	.	.	-	.
CC1CN(c2ccc(NS(=O)(=O)c3ccccc3)cc2C(=O)O)CC(C)O1 (centres undefined)	-	-	-	-	-	-
Cc1cc2c(n1-c1ccc(C(=O)NCc3ccc(OC(C)C)cc3)cc1)CCCC2	-	-	-	-	-	-
COc1ccc(NC(=O)CN(c2ccccc2C)S(C)(=O)=O)c(OC)c1	-	-	-	31.3	-	-
CC(C)(C)C(=O)NC(=S)NNC(=O)C(c1ccccc1)c1ccccc1	-	.	-	-	.	99.2
CC(C(=O)c1ccccc1)[n+]1ccc(Cl)c2ccc(Cl)cc21 (centres undefined)	.	-	.	.	.	.
CC(C)c1nc(N2CCN(C(=O)c3ccccc3)CC2)c(C#N)c2c1COC(C)(C)C2	-	-	-	-	-	-
COc1ccccc1NS(=O)(=O)c1ccc2[nH]c(=O)[nH]c2c1	-	-	-	-	-	-
CC(C)Cn1c(-c2ccco2)n[nH]c1=S	-	-	-	34.7	-	-
C=C[C@@H]1c2cc(C)ccc2N(S(=O)(=O)c2ccc(C)cc2)[C@H](c2ccc(C(C)(F)F)cc2)C1(C#N)C#N	.	50.6	.	.	.	.
CNC(=S)N/N=C/c1c2ccccc2c(Cl)c2ccccc12	3.5µM	-	-	-	-	-
CC(C)c1ccc(/C=C/C(=O)NC(=S)Nc2ccc(CN3CCOCC3)cc2)cc1	10µM	-	-	-	-	-
CC(C)C(=O)Nc1ccc(/C=C2\C=Cc3ccccc32)cc1	.	-	.	.	.	.
CCCCNC(=O)c1ccc2c(c1)N(CC)C(=O)c1ccccc1S2(=O)=O	-	-	-	-	-	-
CC1(C)CCC(=NNC(N)=S)CC1	-	-	?	.	-	.
Cc1ccc(CNC(=O)c2ccc(-n3c(C)cc4c3CCCC4)cc2)cc1	-	-	-	30.8	-	-
Cc1nc2ccccn2c1C(=O)NNS(=O)(=O)c1ccc(Cl)cc1	-	-	-	33.0	-	-

Compound activity deposited in PubChem BioAssay by National Center for Advancing Translational Sciences (NCATS).
